# From PubChem BioAssay AID1159580 (chemical genetic matrix, 2015)
# The whole screen tested about 5,500 compounds, of which about 2,000 (36%) were called active. Another 18% or so got no clear call; they are omitted. Some of the results follow. A number with no mark means an inactive call. Rule as the data show it: active = normalized growth mostly below about 0.91 (no sharp cut-off); inconclusive = no clear call, values can overlap the other calls; inactive = mostly above about 0.92.
# Assay: chemical genetic growth profiling, strain panel (AID 1159580);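 also: tested at 20 µM; growth read once vehicle control cultures reached saturation at 30 °C; 1 = growth at the plate median or of vehicle wells; lower values mean less growth of the strain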
# Details: growth OD
# [1] = S. cerevisiae deletion strains, locus YHR030C, strain SLT2, hits give low values
# [2] = S. cerevisiae deletion strains, locus YHR079C, strain IRE1, hits give low values
# [3] = S. cerevisiae deletion strains, locus YJL095W, strain BCK1, hits give low values
# [4] = S. cerevisiae deletion strains, locus YJR066W, strain TOR1, hits give low values
# [5] = S. cerevisiae deletion strains, locus YLR113W, strain HOG1, hits give low values
# [6] = S. cerevisiae deletion strains, locus YNL183C, strain NPR1, hits give low values
# [7] = S. cerevisiae deletion strains, locus YOR231W, strain MKK1, hits give low values
# [8] = S. cerevisiae deletion strains, locus YPL256C, strain CLN2, hits give low values
# [9] = S. cerevisiae deletion strains, locus YDL101C, strain DUN1, hits give low values
# [10] = S. cerevisiae deletion strains, locus YAL013W, strain DEP1, hits give low values
# [11] = S. cerevisiae deletion strains, locus YBR229C, strain ROT2, hits give low values
# [12] = S. cerevisiae deletion strains, locus YCL061C, strain MRC1, hits give low values
# [13] = S. cerevisiae deletion strains, locus YDL134C, strain PPH21, hits give low values
# [14] = S. cerevisiae deletion strains, locus YDR150W, strain NUM1, hits give low values
# [15] = S. cerevisiae deletion strains, locus YEL061C, strain CIN8, hits give low values
# [16] = S. cerevisiae deletion strains, locus YGR078C, strain PAC10, hits give low values
# [17] = S. cerevisiae deletion strains, locus YGR229C, strain SMI1, hits give low values
# [18] = S. cerevisiae deletion strains, locus YHR087W, strain rtc3, hits give low values
# [19] = S. cerevisiae deletion strains, locus YJR043C, strain POL32, hits give low values
# [20] = S. cerevisiae deletion strains, locus YJR075W, strain HOC1, hits give low values
# [21] = S. cerevisiae deletion strains, locus YKL190W, strain CNB1, hits give low values
# [22] = S. cerevisiae deletion strains, locus YLR039C, strain RIC1, hits give low values
# [23] = S. cerevisiae deletion strains, locus YLR058C, strain SHM2 (second series), hits give low values
# [24] = S. cerevisiae deletion strains, locus YLR085C, strain ARP6, hits give low values
# [25] = S. cerevisiae deletion strains, locus YLR262C, strain YPT6, hits give low values
# [26] = S. cerevisiae deletion strains, locus YML094W, strain GIM5, hits give low values
# [27] = S. cerevisiae deletion strains, locus YMR219W, strain ESC1, hits give low values
# [28] = S. cerevisiae deletion strains, locus YMR263W, strain SAP30, hits give low values
# [29] = S. cerevisiae deletion strains, locus YNL153C, strain GIM3, hits give low values
# [30] = S. cerevisiae deletion strains, locus YNL298W, strain CLA4 (second series), hits give low values
# [31] = S. cerevisiae deletion strains, locus YNL322C, strain KRE1, hits give low values
# [32] = S. cerevisiae deletion strains, locus YNR030W, strain Alg12, hits give low values
# [33] = S. cerevisiae deletion strains, locus YPL055C, strain LGE1, hits give low values
# [34] = S. cerevisiae deletion strains, locus YPL241C, strain CIN2, hits give low values
# [35] = S. cerevisiae deletion strains, locus YPR135W, strain CTF4, hits give low values
# [36] = S. cerevisiae strains, strain wild type, hits give low values
compound,measurement,setting,value
CC(=O)OCC(=O)[C@@]1(O)CCC2C3CCC4=CC(=O)C=C[C@]4(C)[C@@]3(Cl)[C@@H](Cl)C[C@@]21C (stereo partly specified),normalized growth,[1],0.991
same,normalized growth,[2],0.991
same,normalized growth,[3],0.968
same,normalized growth,[4],0.923
same,normalized growth,[5],1.06
same,normalized growth,[6],0.916
same,normalized growth,[7],0.952
same,normalized growth,[8],0.99
CN(C)/C=C1\CSc2ccc(Cl)cc2C1=O,normalized growth,"S. cerevisiae deletion strains, locus YAR019C, strain CDC15, hits give low values",0.927
same,normalized growth,"S. cerevisiae deletion strains, locus YBL105C, strain PKC1, hits give low values",0.957
same,normalized growth,"S. cerevisiae deletion strains, locus YBR135W, strain CKS1, hits give low values",0.965
same,normalized growth,"S. cerevisiae deletion strains, locus YBR136W, strain MEC1, hits give low values",0.949
same,normalized growth,"S. cerevisiae deletion strains, locus YBR160W, strain CDC28, hits give low values",0.95
same,normalized growth,"S. cerevisiae deletion strains, locus YDL017W, strain CDC7, hits give low values",0.953
same,normalized growth,"S. cerevisiae deletion strains, locus YDL028C, strain MPS1, hits give low values",0.953
same,normalized growth,[9],0.975
same,normalized growth,"S. cerevisiae deletion strains, locus YDL108W, strain KIN28, hits give low values",0.947
same,normalized growth,"S. cerevisiae deletion strains, locus YDL132W, strain cdc53, hits give low values",0.956
same,normalized growth,"S. cerevisiae deletion strains, locus YDL214C, strain PRR2, hits give low values",0.763
same,normalized growth,"S. cerevisiae deletion strains, locus YDR052C, strain DBF4, hits give low values",0.967
same,normalized growth,"S. cerevisiae deletion strains, locus YDR054C, strain cdc34, hits give low values",0.94
same,normalized growth,"S. cerevisiae deletion strains, locus YDR226W, strain ADK1, hits give low values",0.947
same,normalized growth,"S. cerevisiae deletion strains, locus YDR477W, strain SNF1, hits give low values",0.832
same,normalized growth,"S. cerevisiae deletion strains, locus YER123W, strain YCK3, hits give low values",0.565 (active)
same,normalized growth,"S. cerevisiae deletion strains, locus YER133W, strain GLC7, hits give low values",0.811
same,normalized growth,"S. cerevisiae deletion strains, locus YFL009W, strain cdc4, hits give low values",0.944
same,normalized growth,"S. cerevisiae deletion strains, locus YFL029C, strain CAK1, hits give low values",0.932
same,normalized growth,"S. cerevisiae deletion strains, locus YFR003C, strain YPI1, hits give low values",0.952
same,normalized growth,"S. cerevisiae deletion strains, locus YFR019W, strain FAB1, hits give low values",0.771 (active)
same,normalized growth,"S. cerevisiae deletion strains, locus YFR028C, strain CDC14, hits give low values",0.942
same,normalized growth,"S. cerevisiae deletion strains, locus YGR040W, strain KSS1, hits give low values",0.832
same,normalized growth,"S. cerevisiae deletion strains, locus YGR052W, strain FMP48, hits give low values",0.799
same,normalized growth,"S. cerevisiae deletion strains, locus YGR092W, strain DBF2, hits give low values",0.824
same,normalized growth,[1],0.311 (active)
same,normalized growth,[2],0.555
same,normalized growth,"S. cerevisiae deletion strains, locus YHR082C, strain KSP1, hits give low values",0.758
same,normalized growth,"S. cerevisiae deletion strains, locus YHR205W, strain SCH9, hits give low values",0.75
same,normalized growth,"S. cerevisiae deletion strains, locus YIL147C, strain SLN1, hits give low values",0.928
same,normalized growth,[3],0.444 (active)
same,normalized growth,"S. cerevisiae deletion strains, locus YJL128C, strain PBS2, hits give low values",1.01
same,normalized growth,"S. cerevisiae deletion strains, locus YJL157C, strain FAR1, hits give low values",0.775
same,normalized growth,"S. cerevisiae deletion strains, locus YJR016C, strain ILV3, hits give low values",0.965
same,normalized growth,"S. cerevisiae deletion strains, locus YJR066W, strain TOR1 (second series), hits give low values",0.728
same,normalized growth,[4],0.633
same,normalized growth,"S. cerevisiae deletion strains, locus YKL048C, strain ELM1, hits give low values",0.937
same,normalized growth,"S. cerevisiae deletion strains, locus YKL067W, strain YNK1, hits give low values",0.771
same,normalized growth,"S. cerevisiae deletion strains, locus YKL101W, strain HSL1, hits give low values",0.861
same,normalized growth,"S. cerevisiae deletion strains, locus YKL193C, strain SDS22, hits give low values",0.938
same,normalized growth,"S. cerevisiae deletion strains, locus YKL203C, strain TOR2, hits give low values",0.886
same,normalized growth,[5],0.537 (active)
same,normalized growth,"S. cerevisiae deletion strains, locus YLR133W, strain CKI1, hits give low values",0.799
same,normalized growth,"S. cerevisiae deletion strains, locus YLR403W, strain SFP1, hits give low values",0.792
same,normalized growth,"S. cerevisiae deletion strains, locus YML070W, strain DAK1, hits give low values",0.618 (active)
same,normalized growth,"S. cerevisiae deletion strains, locus YMR001C, strain CDC5, hits give low values",0.941
same,normalized growth,"S. cerevisiae deletion strains, locus YMR205C, strain PFK2 (second series), hits give low values",0.872
same,normalized growth,"S. cerevisiae deletion strains, locus YMR277W, strain FCP1, hits give low values",0.943
same,normalized growth,"S. cerevisiae deletion strains, locus YNL006W, strain LST8, hits give low values",0.952
same,normalized growth,"S. cerevisiae deletion strains, locus YNL020C, strain ARK1, hits give low values",0.817
same,normalized growth,"S. cerevisiae deletion strains, locus YNL161W, strain CBK1, hits give low values",0.955
same,normalized growth,[6],0.559
same,normalized growth,"S. cerevisiae deletion strains, locus YNL207W, strain RIO2, hits give low values",0.922
same,normalized growth,"S. cerevisiae deletion strains, locus YNL222W, strain SSU72, hits give low values",0.955
same,normalized growth,"S. cerevisiae deletion strains, locus YNL307C, strain MCK1 (second series), hits give low values",0.822
same,normalized growth,"S. cerevisiae deletion strains, locus YOL078W, strain AVO1, hits give low values",0.95
same,normalized growth,"S. cerevisiae deletion strains, locus YOL136C, strain PFK27, hits give low values",0.691
same,normalized growth,"S. cerevisiae deletion strains, locus YOR061W, strain CKA2, hits give low values",0.831
same,normalized growth,"S. cerevisiae deletion strains, locus YOR119C, strain RIO1, hits give low values",0.862
same,normalized growth,[7],0.595
same,normalized growth,"S. cerevisiae deletion strains, locus YOR329C, strain SCD5, hits give low values",0.953
same,normalized growth,"S. cerevisiae deletion strains, locus YPL031C, strain PHO85, hits give low values",0.825
same,normalized growth,"S. cerevisiae deletion strains, locus YPL153C, strain RAD53, hits give low values",0.752
same,normalized growth,"S. cerevisiae deletion strains, locus YPL204W, strain HRR25, hits give low values",0.802
same,normalized growth,"S. cerevisiae deletion strains, locus YPL209C, strain IPL1, hits give low values",0.954
same,normalized growth,[8],0.627 (active)
same,normalized growth,"S. cerevisiae deletion strains, locus YPR025C, strain CCL1, hits give low values",0.962
same,normalized growth,"S. cerevisiae deletion strains, locus YPR106W, strain ISR1, hits give low values",0.95
same,normalized growth,"S. cerevisiae deletion strains, locus YPR111W, strain DBF20, hits give low values",0.947
same,normalized growth,"S. cerevisiae deletion strains, strain NNK1, hits give low values",0.941
same,normalized growth,"S. cerevisiae deletion strains, strain TSCII, hits give low values",0.942
CN(C)/C=C1\CSc2ccc(F)cc2C1=O,normalized growth,[10],0.909 (active)
same,normalized growth,[11],0.719 (active)
same,normalized growth,[12],0.812 (active)
same,normalized growth,[9],0.291 (active)
same,normalized growth,[13],0.119 (active)
same,normalized growth,[14],0.885
same,normalized growth,[15],0.613 (active)
same,normalized growth,[16],0.787 (active)
same,normalized growth,[17],0.861 (active)
same,normalized growth,[1],0.102 (active)
same,normalized growth,[18],0.753 (active)
same,normalized growth,[19],0.908 (active)
same,normalized growth,[20],0.74 (active)
same,normalized growth,[21],0.0876 (active)
same,normalized growth,[22],0.429 (active)
same,normalized growth,[23],1.01
same,normalized growth,[24],0.154 (active)
same,normalized growth,[25],0.517 (active)
same,normalized growth,[26],0.658 (active)
same,normalized growth,[27],0.821 (active)
same,normalized growth,[28],0.903 (active)
same,normalized growth,"S. cerevisiae deletion strains, locus YMR307W, strain GAS1, hits give low values",0.291 (active)
same,normalized growth,[29],0.852 (active)
same,normalized growth,[30],0.415 (active)
same,normalized growth,[31],0.995
same,normalized growth,[32],0.119 (active)
same,normalized growth,[33],0.787 (active)
same,normalized growth,[34],0.103 (active)
same,normalized growth,[35],0.303 (active)
same,normalized growth,[36],0.491 (active)
Cc1nnsc1C(=O)O/N=C1/CCSc2ccc(F)cc21,normalized growth,[10],0.975
same,normalized growth,[11],0.969
same,normalized growth,[12],0.994
same,normalized growth,[9],0.967
same,normalized growth,[13],0.982
same,normalized growth,[14],0.973
same,normalized growth,[15],0.943
same,normalized growth,[16],0.973
same,normalized growth,[17],0.983
same,normalized growth,[1],0.775
same,normalized growth,[18],0.966
same,normalized growth,"S. cerevisiae deletion strains, locus YJL187C, strain SWE1, hits give low values",0.996
same,normalized growth,[19],0.984
same,normalized growth,[20],0.994
same,normalized growth,[21],0.98
same,normalized growth,[22],0.848
same,normalized growth,[23],0.985
same,normalized growth,[24],0.856
same,normalized growth,[25],0.878
same,normalized growth,[26],0.932
same,normalized growth,[27],0.988
same,normalized growth,[28],0.989
same,normalized growth,"S. cerevisiae deletion strains, locus YNL128W, strain TEP1, hits give low values",1
same,normalized growth,[29],0.971
same,normalized growth,[30],0.973
same,normalized growth,[31],0.979
same,normalized growth,[32],0.945
same,normalized growth,"S. cerevisiae deletion strains, locus YOL006C, strain TOP1, hits give low values",0.981
same,normalized growth,[33],0.956
same,normalized growth,[34],0.997
same,normalized growth,[35],0.874
same,normalized growth,[36],0.978
